# According to PubChem BioAssay:
# The source made the active and inactive calls. Unless noted, no rule for the calls is given here.
# Legend:
# [1] = resazurin metabolic signal in HepG2 cells – cell-based, resazurin fluorescence, 24 h, PK04 Diversity Set, profiling panel (AID 1172); details: HepG2 viability, higher = more signal
# [2] = budding yeast growth changes without added modifier – OD600, strain BY4716, 24 h, basal condition, primary screen (AID 1173); details: S. cerevisiae BY4716 growth, OD600, 24 h; higher = more signal, called active from +8 up or from −8 down
# [3] = viability profiling in MM1S myeloma cells – cell-based, resazurin fluorescence, basal, 24 h, PK04 Diversity Set, profiling panel (AID 1174); details: higher = more signal, called active from +8 up or from −8 down;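 also: MM1S multiple myeloma cell line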
# [4] = target: Dihydroorotate dehydrogenase (quinone), mitochondrial (Plasmodium falciparum (isolate 3D7)) (UniProt Q08210); assay: inhibition of P. falciparum DHODH – biochemical, C-terminal His tag, absorbance 600 nm, primary screen (AID 1175); details: PfDHODH enzyme, DCIP absorbance 600 nm; higher = more signal, called active from +8 up or from −8 down;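 also: recombinant parasite enzyme with a five histidine tag at its C terminus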
# [5] = inhibition of PAO1 biofilm formation – strain PAO1, LB-PBS medium, absorbance 600 nm, primary screen (AID 1176); details: P. aeruginosa PAO1 growth/biofilm, A600, 12 h; higher = more signal
# [6] = growth modulation of vineyard yeast isolate – strain RM11-1a, OD600, basal, 24 h, primary screen (AID 1177);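 also: cultures grown under basal conditions with no added stressor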; details: S. cerevisiae RM11-1a growth, OD600, 24 h; higher = more signal, called active from +8 up or from −8 down
# [7] = growth of efflux-deficient E. coli DRC39 – strain DRC39, OD650, 24 h, E. coli filamentation inducers, primary screen (AID 1178);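 also: growth measured as culture turbidity by optical density at 650 nm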; details: E. coli DRC39 acrAB, higher = more signal, called active from +8 up or from −8 down
# [8] = growth of efflux-deficient E. coli DRC39 – strain DRC39, OD650, 48 h, E. coli filamentation inducers, primary screen (AID 1179);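 also: screen aims at cell division blockers that make cells filament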; details: E. coli DRC39 delta-acrAB growth, higher = more signal, called active from +8 up or from −8 down
# [9] = viability profiling in RPMI8226 myeloma cells – cell-based, resazurin fluorescence, basal, 24 h, PK04 Diversity Set, profiling panel (AID 1180); details: higher = more signal;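 also: RPMI8826 multiple myeloma cell line at 5000 cells per well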
# [10] = target: E3 ubiquitin-protein ligase XIAP (Homo sapiens) (UniProt P98170); assay: small molecules binding XIAP protein – biophysical, small-molecule microarray, fluorescence 635 nm, primary screen (AID 1181); details: higher = more signal;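 also: score merges 667 nm emission and signal to noise over triplicate slides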
# [11] = test system: XIP peptide (Xip251-270) binding; assay: XIP fragment 251-270 binding compounds – biochemical, small-molecule microarray, fluorescence 635/667 nm, 0.1 µg/mL protein, primary screen (AID 1182); details: fluorescent protein binding, 635 nm, higher = more signal, called active from +8 up or from −8 down
# XIP peptide (Xip251-270) = assay: compounds binding XIP fragment 251-270 – biochemical, small-molecule microarray, fluorescence 635/667 nm, 0.5 µg/mL protein, primary screen (AID 1183); details: fluorescence 635 nm, higher = more signal
# [12] = blood-stage malaria parasite viability loss – strain 3D7, DAPI fluorescence, 100 nL, primary screen (AID 1184);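 also: parasites grown inside human red blood cells in medium with human serum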; details: P. falciparum 3D7 growth, 3 d, higher = more signal
# [13] = target: Homeobox protein Hox-A13 (Mus musculus) (UniProt Q62424); assay: disruptors of Hoxa13 oligonucleotide interaction – biochemical, fluorescence polarization, labeled oligonucleotide, primary screen (AID 1185); details: Hoxa13:DNA binding, 15 min, higher = more signal, called active from +8 up or from −8 down
# [14] = blockers of DNA damage checkpoint Chk1 activation – imaging, HeLa, hydroxyurea, phospho-Chk1 antibody, percent positive cells, primary screen (AID 1186); details: hydroxyurea-induced phospho-Chk1 immunofluorescence imaging, higher = more signal
# [15] = blockers of DNA damage checkpoint Chk1 activation – imaging, HeLa, hydroxyurea, phospho-Chk1 nuclear intensity, primary screen (AID 1187); details: hydroxyurea-induced phospho-Chk1 immunofluorescence imaging, higher = more signal
# Sequence of E3 ubiquitin-protein ligase XIAP (Homo sapiens) (P98170 whole entry, looked up, the tested form may be a part): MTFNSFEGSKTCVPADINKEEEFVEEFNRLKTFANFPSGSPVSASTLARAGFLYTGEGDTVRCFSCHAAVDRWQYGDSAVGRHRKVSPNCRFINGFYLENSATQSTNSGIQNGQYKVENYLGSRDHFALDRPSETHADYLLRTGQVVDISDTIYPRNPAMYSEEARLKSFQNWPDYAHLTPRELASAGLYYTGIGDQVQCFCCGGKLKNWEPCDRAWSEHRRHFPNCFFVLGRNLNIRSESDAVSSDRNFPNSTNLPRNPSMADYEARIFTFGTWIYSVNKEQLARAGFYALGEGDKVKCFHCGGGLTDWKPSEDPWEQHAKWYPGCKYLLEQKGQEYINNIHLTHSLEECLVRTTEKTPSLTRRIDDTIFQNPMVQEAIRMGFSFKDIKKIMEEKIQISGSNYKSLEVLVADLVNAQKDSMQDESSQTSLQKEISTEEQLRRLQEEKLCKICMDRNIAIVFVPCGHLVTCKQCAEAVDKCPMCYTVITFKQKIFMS
# Sequence of Homeobox protein Hox-A13 (Mus musculus) (Q62424 whole entry, looked up): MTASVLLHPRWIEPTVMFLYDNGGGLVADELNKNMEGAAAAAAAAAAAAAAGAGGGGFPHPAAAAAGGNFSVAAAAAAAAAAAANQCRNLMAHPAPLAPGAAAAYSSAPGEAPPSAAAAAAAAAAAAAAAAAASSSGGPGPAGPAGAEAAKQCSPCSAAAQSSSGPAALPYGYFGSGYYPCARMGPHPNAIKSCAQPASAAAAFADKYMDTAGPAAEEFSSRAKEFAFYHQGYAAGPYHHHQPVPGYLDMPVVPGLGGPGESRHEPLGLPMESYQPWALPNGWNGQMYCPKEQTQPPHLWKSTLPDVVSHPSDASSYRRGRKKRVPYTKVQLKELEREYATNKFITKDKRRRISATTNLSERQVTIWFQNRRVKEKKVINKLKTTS
# Sequence of Dihydroorotate dehydrogenase (quinone), mitochondrial (Plasmodium falciparum (isolate 3D7)) (Q08210 whole entry, looked up): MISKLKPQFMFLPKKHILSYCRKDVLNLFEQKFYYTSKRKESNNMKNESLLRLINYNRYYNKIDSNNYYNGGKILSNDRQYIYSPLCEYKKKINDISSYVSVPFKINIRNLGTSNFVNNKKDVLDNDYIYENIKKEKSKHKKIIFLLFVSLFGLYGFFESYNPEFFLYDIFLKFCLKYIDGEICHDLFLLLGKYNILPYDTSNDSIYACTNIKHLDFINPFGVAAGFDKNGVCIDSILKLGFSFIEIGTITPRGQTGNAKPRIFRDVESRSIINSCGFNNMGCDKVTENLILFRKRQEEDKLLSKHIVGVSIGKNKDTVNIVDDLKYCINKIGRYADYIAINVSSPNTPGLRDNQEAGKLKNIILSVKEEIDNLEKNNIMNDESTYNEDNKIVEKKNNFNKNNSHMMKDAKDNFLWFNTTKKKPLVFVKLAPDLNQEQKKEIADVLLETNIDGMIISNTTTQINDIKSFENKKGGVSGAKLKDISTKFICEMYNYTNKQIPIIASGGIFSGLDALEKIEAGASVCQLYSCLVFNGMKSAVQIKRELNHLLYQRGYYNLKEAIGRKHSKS
smiles,measurement,setting,value
[N-]=[N+]=NCc1ccccc1C[C@@]1(C(=O)N2CCOCC2)N=C(c2ccc(OCCCO)cc2)O[C@@H]1c1ccccc1CN=[N+]=[N-],z-score,[1],-0.638
same,z-score,[2],0.418 (inactive)
same,z-score,[3],-2.22 (inactive)
same,composite z-score,[4],-0.346 (inactive)
same,z-score,[5],2.03 (inactive)
same,z-score,[6],1.19 (inactive)
same,z-score,[7],0.296 (inactive)
same,z-score,[8],1.06 (inactive)
same,z-score,[9],-1.46
same,composite z-score,[10],-0.138
same,composite z-score,[11],1.16 (inactive)
same,composite z-score,XIP peptide (Xip251-270),0.788
same,z-score,[12],-2.36
same,z-score,[13],0.223 (inactive)
same,z-score,[14],-0.544 (inactive)
same,z-score,[15],-0.629 (inactive)
[N-]=[N+]=NCc1ccccc1C[C@]1(C(=O)NCCN2CCOCC2)N=C(c2ccc(OCCCO)cc2)O[C@H]1c1ccccc1N=[N+]=[N-],z-score,[1],-0.854
same,z-score,[2],-0.318 (inactive)
same,z-score,[3],-0.739 (inactive)
same,composite z-score,[4],0.345 (inactive)
same,z-score,[5],1.57 (inactive)
same,z-score,[6],0.145 (inactive)
same,z-score,[7],1.73 (inactive)
same,z-score,[8],1.08 (inactive)
same,z-score,[9],-1.85
same,composite z-score,[10],0.317
same,composite z-score,[11],0.281 (inactive)
same,composite z-score,XIP peptide (Xip251-270),0.614
same,z-score,[12],-2.1
same,z-score,[13],-1.02 (inactive)
same,z-score,[14],-0.2 (inactive)
same,z-score,[15],0.0241 (inactive)
CC(C)=CCCC(C)=CC(O)C1C=CC2C(=O)N(c3ccccc3)C(=O)C2N1Nc1ccccc1 (centres undefined),z-score,[1],-1.4
same,z-score,[2],-1.66 (inactive)
same,z-score,[3],-1.49 (inactive)
same,composite z-score,[4],0.0928 (inactive)
same,z-score,[5],1.32 (inactive)
same,z-score,[6],0.42 (inactive)
same,z-score,[7],-0.994 (inactive)
same,z-score,[8],-0.927 (inactive)
same,z-score,[9],-1.56
same,composite z-score,[10],0.0655
same,composite z-score,[11],0.634 (inactive)
same,composite z-score,XIP peptide (Xip251-270),0.828
same,z-score,[12],-0.168
same,z-score,[13],-3.67 (inactive)
same,z-score,[14],0.881 (inactive)
same,z-score,[15],0.352 (inactive)
CC(C)C(=C=CC[C@H](O)c1cccc(OCCO)c1)C[C@H](O)COCc1ccccc1,z-score,[1],0.685
same,z-score,[2],-0.535 (inactive)
same,z-score,[3],0.0454 (inactive)
same,composite z-score,[4],-1.25 (inactive)
same,z-score,[5],0.449 (inactive)
same,z-score,[6],0.194 (inactive)
same,z-score,[7],0.339 (inactive)
same,z-score,[8],0.262 (inactive)
same,z-score,[9],0.163
same,composite z-score,[10],-0.113
same,composite z-score,[11],0.31 (inactive)
same,composite z-score,XIP peptide (Xip251-270),-0.376
same,z-score,[12],-1.49
same,z-score,[13],-3.93 (inactive)
same,z-score,[14],-0.648 (inactive)
same,z-score,[15],-0.289 (inactive)
COC(=O)[C@]1(Cc2ccccc2N=[N+]=[N-])N=C(c2ccc(OCCCO)cc2)O[C@@H]1c1ccccc1N=[N+]=[N-],z-score,[1],-3.41
same,z-score,[2],-0.569 (inactive)
same,z-score,[3],-6.71 (inactive)
same,composite z-score,[4],0.519 (inactive)
same,z-score,[5],0.755 (inactive)
same,z-score,[6],-0.0599 (inactive)
same,z-score,[7],0.2 (inactive)
same,z-score,[8],-0.54 (inactive)
same,z-score,[9],-7
same,composite z-score,[10],0.165
same,composite z-score,[11],0.404 (inactive)
same,composite z-score,XIP peptide (Xip251-270),0.614
same,z-score,[12],-2.09
same,z-score,[13],-2.31 (inactive)
same,z-score,[14],-0.53 (inactive)
same,z-score,[15],-0.923 (inactive)
CCCCC(CC)C(O)C1C=CC2C(=O)N(c3ccccc3)C(=O)C2N1Nc1ccccc1 (centres undefined),z-score,[1],-1.3
same,z-score,[2],-1.14 (inactive)
same,z-score,[3],-1.51 (inactive)
same,composite z-score,[4],-0.524 (inactive)
same,z-score,[5],0.462 (inactive)
same,z-score,[6],-0.347 (inactive)
same,z-score,[7],-0.556 (inactive)
same,z-score,[8],-0.945 (inactive)
same,z-score,[9],-1.42
same,composite z-score,[10],0.387
same,composite z-score,[11],-0.147 (inactive)
same,composite z-score,XIP peptide (Xip251-270),0.216
same,z-score,[12],-0.392
same,z-score,[13],-1.89 (inactive)
same,z-score,[14],-0.335 (inactive)
same,z-score,[15],-0.23 (inactive)
COC(=O)[C@@]1(Cc2ccccc2)[C@H]2c3cc(C(=O)N4CCCC4)n(C)c3C[C@H]2CN1C(=O)c1ccccc1,z-score,[1],-0.533
same,z-score,[2],0.211 (inactive)
same,z-score,[3],-1.48 (inactive)
same,composite z-score,[4],0.381 (inactive)
same,z-score,[5],0.976 (inactive)
same,z-score,[6],0.513 (inactive)
same,z-score,[7],-0.396 (inactive)
same,z-score,[8],-0.0676 (inactive)
same,z-score,[9],-0.705
same,composite z-score,[10],0.391
same,composite z-score,[11],-0.0625 (inactive)
same,composite z-score,XIP peptide (Xip251-270),0.46
same,z-score,[12],-0.994
same,z-score,[13],-5.7 (inactive)
same,z-score,[14],0.0684 (inactive)
same,z-score,[15],-0.0761 (inactive)
CS(=O)(=O)CCOC(=O)C1=CC(c2ccc(CO)cc2)=CC(C2CC2)N(Cc2cc3c(cc2Br)OCO3)C=C1C(=O)OCCS(C)(=O)=O (centres undefined),z-score,[1],-0.311
same,z-score,[2],-4.92 (inactive)
same,z-score,[3],-2.7 (inactive)
same,composite z-score,[4],-0.735 (inactive)
same,z-score,[5],0.613 (inactive)
same,z-score,[6],0.478 (inactive)
same,z-score,[7],0.537 (inactive)
same,z-score,[8],-0.75 (inactive)
same,z-score,[9],-2.19
same,composite z-score,[10],0.14
same,composite z-score,[11],0.0295 (inactive)
same,composite z-score,XIP peptide (Xip251-270),0.639
same,z-score,[12],-2.58
same,z-score,[13],-2.94 (inactive)
same,z-score,[14],-0.572 (inactive)
same,z-score,[15],-0.534 (inactive)
COc1ccc([Si](C)(C)[C@H]2[C@H](CCn3cc(CCO)nn3)O[C@@]3(C(=O)N(Cc4ccc(N5CCOC5=O)cc4)c4ccccc43)[C@@H]2C)cc1,z-score,[1],-0.909
same,z-score,[2],0.93 (inactive)
same,z-score,[3],-2.57 (inactive)
same,composite z-score,[4],0.604 (inactive)
same,z-score,[5],0.802 (inactive)
same,z-score,[6],1.22 (inactive)
same,z-score,[7],0.864 (inactive)
same,z-score,[8],0.562 (inactive)
same,z-score,[9],-2.01
same,composite z-score,[10],0.339
same,composite z-score,[11],0.523 (inactive)
same,composite z-score,XIP peptide (Xip251-270),0.866
same,z-score,[12],-2.38
same,z-score,[13],-4.22 (inactive)
same,z-score,[14],-1.11 (inactive)
same,z-score,[15],-0.744 (inactive)
